A short description of experiment [1]: ACEA_AR_antagonist_AUC_viability: ACEA Biosciences xCELLigence Real-Time Cell Analysis on Androgen Receptor Antagonism for Viability (AID 2283776).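 Further: area under impedance growth curve at 80 h after dosing as viability; hits lower the growth signal relative to DMSO meaning cytotoxicity.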 In short, it runs like this: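 22Rv1 human prostate cancer cells were seeded on electrode plates, monitored overnight, then exposed to eight 1:4 dilutions from 100 uM final. Impedance-based growth kinetics at 80 h gave an AUC viability endpoint normalized to DMSO.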

The nature of experiment [2]: ACEA_AR_agonist_AUC_viability: ACEA Biosciences xCELLigence Real-Time Cell Analysis on Androgen Receptor Agonism for Viability (AID 2283775).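 On AC50: viability read 80 hours after compound addition.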 In short, it runs like this: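 Read-out is area under the impedance curve at 80 h post-dose in 22Rv1 cells, with DMSO as baseline and signal loss taken as reduced viability. Compounds ran in duplicate from 100 uM final.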

10 molecules from PubChem BioAssay (EPA / NIEHS) can be followed below.

Results filed as inconclusive are left out. Some structures have more than one record in an assay (separate samples or runs), and their calls can disagree. Activity calls are given as the source filed them. How the source made its calls: active means hit-call score of the fitted dose curve at least 0.9, where 1 is the maximum; inconclusive means response in the unintended direction; inactive means score below 0.9.

`N#Cc1c(Cl)c(Cl)c(Cl)c(C#N)c1Cl`: the AC50 in experiment [1] is 3.7 µM (active).

Consider `ClC1C(Cl)C(Cl)C(Cl)C(Cl)C1Cl` (centres undefined), for which the call in experiment [2] was inactive. Further, in experiment [1], the AC50 was 37.8 µM (active) and the call was inactive.

`CCC(C)(C)C(=O)OC1=C(c2ccc(Cl)cc2Cl)C(=O)OC12CCCCC2`: in experiment [2], the AC50 was 81.9 µM (active). Further, in experiment [1], the call was inactive.

In the case of `CC[C@H](C)[C@H]1O[C@]2(C=C[C@@H]1C)C[C@@H]1C[C@@H](C/C=C(\C)[C@@H](O[C@H]3C[C@H](OC)[C@@H](O[C@H]4C[C@H](OC)[C@@H](O)[C@H](C)O4)[C@H](C)O3)[C@@H](C)/C=C/C=C3\CO[C@@H]4[C@H](O)C(C)=C[C@@H](C(=O)O1)[C@]34O)O2` (tested in a mixture with another compound), the figures for the AC50 in experiment [2] and in experiment [1] were 4.08 µM (active) and 4.93 µM (active), respectively.

Take `C#CCN1C(=O)COc2cc(F)c(N3C(=O)C4=C(CCCC4)C3=O)cc21`: the AC50 in experiment [2] and in experiment [1] was 50 µM (active) each time.

On to `CC(C)(C)C(O)/C(=C\c1ccc(Cl)cc1Cl)n1cncn1` (centres undefined), for which, in experiment [1], the AC50 was 20.3 µM (active).

In the case of `CCC(C)(NC(=O)c1cc(Cl)c(C)c(Cl)c1)C(=O)CCl` (centres undefined), the results for the AC50 in experiment [2] and in experiment [1] were 26.5 µM (active) and 22 µM (active), respectively.

For the molecule `O=[N+]([O-])/N=C1\NCCN1Cc1ccc(Cl)nc1`, the result in experiment [2] and in experiment [1] was inactive.

On to `Cc1[nH]c(=O)n(C(C)(C)C)c(=O)c1Cl`, for which the molecule was called inactive in experiment [2] and in experiment [1].

For the molecule `O=[N+]([O-])c1c(Cl)c(Cl)c(Cl)c(Cl)c1Cl`, the AC50 is 58.6 µM (active) in experiment [2] and 50 µM (active) in experiment [1].

As usually defined, the AC50 is the concentration at which the activity in the assay is half-maximal.
